Values joined by “and” are separate entries in the source; they are usually repeats but may differ in a detail not shown here. Equal entries are not always repeated. Inconclusive results are not listed. Entries that show only a call come without a potency. Where a structure was tested more than once in an assay, its records may differ in their call. Active and inactive are the calls of the source. The call rests on the fitted dose curve; in most records, active means well fitted activation curve with a large enough effect in the repeat runs; inconclusive means weak or mixed curves; inactive means no such curve, though single readings can be large or run the other way.
Target: Nuclear receptor subfamily 1 group I member 2 (Homo sapiens) (UniProt O75469)
Sequence (O75469 whole entry, looked up): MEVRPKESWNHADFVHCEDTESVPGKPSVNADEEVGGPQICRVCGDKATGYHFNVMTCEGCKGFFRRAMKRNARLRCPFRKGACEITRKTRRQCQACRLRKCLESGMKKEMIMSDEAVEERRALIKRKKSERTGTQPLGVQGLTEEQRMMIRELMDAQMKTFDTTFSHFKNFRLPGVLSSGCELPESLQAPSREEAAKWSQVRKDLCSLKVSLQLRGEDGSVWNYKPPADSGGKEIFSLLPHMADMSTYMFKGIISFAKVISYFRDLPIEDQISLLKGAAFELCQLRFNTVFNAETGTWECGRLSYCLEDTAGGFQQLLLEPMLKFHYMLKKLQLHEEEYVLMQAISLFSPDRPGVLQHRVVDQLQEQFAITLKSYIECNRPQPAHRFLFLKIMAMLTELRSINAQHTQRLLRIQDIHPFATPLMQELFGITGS
Assay: Human pregnane X receptor (PXR) small molecule agonists, qHTS assay (AID 1346982); further: nearly all actives have a fitted effect of over 35% in size
Conditions: PXR-Luc HepG2, CYP3A4 luciferase reporter, 24 h; series mostly up to 92.4 µM
From the text: National Center for Advancing Translational Sciences [NCATS]
NIH Chemical Genomics Center [NCGC]
U.S. Environmental Protection Agency [EPA]
National Institutes of Environmental Health Sciences [NIEHS]
National Toxicology Program [NTP]
The human pregnane X receptor (hPXR) regulates the expression of several drug metabolizing enzymes and induction of these proteins is a major mechanism for developing drug resistance in cancer. One such key enzyme catalyzing the drug metabolism is cytochrome P450 3A4 (CYP3A4). Changes in CYP3A4 expression affect drug metabolism, thereby reducing the therapeutic efficacy and altering toxicological response to a drug and which finally causes adverse drug interaction. To screen Tox21 libraries for compounds that activate hPXR-mediated CYP3A4 gene expression, PXR-Luc HepG2 cells were used.
PXR-Luc HepG2 cells were dispensed at 2,000 per well in 5uL of assay medium containing 5% charcoal-stripped FBS into white solid bottom 1536-well plates (Corning Life Sciences, Corning, NY) using a Multidrop Combi (Thermo Scientific, Waltham, MA) dispenser. The assay plates were incubated at 37 C and 5% CO2 for 5hr, and then 23nL of compounds dissolved in DMSO and positive control were transferred using a Pintool station (Wako, San Diego, CA). The assay plates were incubated at 37C and 5% CO2 for 24hr. For luciferase read, 4uL of ONE-Glo reagent (Promega Corporation, Madison, WI) was added to each well of the assay plates using Flying Reagent Dispenser (FRD, Aurora Discovery, San Diego, CA) and incubated the assay plates at room temperature for 30min. The luminescence signal was quantified using a ViewLux plate reader (Perkin Elmer, Shelton, CT).
Potency means the concentration at half of the fitted maximal effect.

Row | SMILES | Potency
1 | CN(C)c1ccc(Cc2ccc(N(C)C)cc2)cc1 | 30.8 µM (active) and 43.3 µM (active)
2 | CC(C)CCCCCCCOC(=O)CCCCC(=O)OCCCCCCCC(C)C | 50.4 µM (active) and inactive
3 | CNC(=O)Oc1ccc2c(c1)[C@]1(C)CCN(C)[C@@H]1N2C | inactive
4 | CCCCCCCCCCN | inactive
5 | COCCCN | inactive
6 | CC(C)OC(=O)COc1ccc(Cl)cc1Cl | inactive
7 | CC(C)CC(C)O (stereo not given) | inactive
8 | CCO[Si](CCC#N)(OCC)OCC | inactive
9 | CCCCC(C=O)CC (stereo not given) | inactive
10 | CCO[Si](CCCN)(OCC)OCC | inactive
11 | CCNC(=S)NCC | inactive
12 | Brc1ccc(Br)c(Br)c1 | inactive
13 | CCCCCCCCCCCCCCCCO | inactive
14 | CCOCCOCCOCCO | inactive
15 | CSc1ccc(Cl)cc1 | inactive
16 | CCCCCCCCCCO | inactive
17 | CC1(C)CC(N)CC(C)(CN)C1 (stereo not given) | 49.3 µM (active) and 24.3 µM (active)
18 | CN/C(=C\[N+](=O)[O-])NCCSCc1csc(CN(C)C)n1 | inactive
19 | CC(=O)c1ccc(O)cc1 | inactive
20 | CCCCCCC=O | inactive

Row | SMILES | Potency
21 | CCOCC(=O)O | inactive
22 | O=c1[nH]cnc2[nH]ncc12 | inactive
23 | CC(C)c1cccc(C(C)C)c1 | inactive
24 | CCCCCCCCCCCC(=O)OC | inactive
25 | CN(C)CCOC(=O)COc1ccc(Cl)cc1 | inactive
26 | CC1(C)OC[C@@H]2O[C@@]3(C(=O)O)OC(C)(C)O[C@H]3[C@@H]2O1 | inactive
27 | C=C(C)CNCC | inactive
28 | NC(=S)NNC(N)=S | inactive
29 | CCCCCCO | inactive
30 | c1ccc2c(c1)Cc1ccccc1-2 | inactive
31 | O=C1CCCC1 | inactive
32 | CC(C)OP(=O)(CP(=O)(OC(C)C)OC(C)C)OC(C)C | 27.3 µM (active) and inactive
33 | Nc1ccc(Cl)c(N)c1 | 61.3 µM (active)
34 | CC(O)CC(C)(C)O (stereo not given) | inactive
35 | O=C(O)c1cc2ccccc2cc1O | 54.1 µM (active)
36 | CC(=O)OCc1ccco1 | 60.8 µM (active) and inactive
37 | C[C@]12CC[C@@H]3c4ccc(O)cc4CC[C@H]3[C@@H]1C[C@@H](O)[C@@H]2O | inactive
38 | COc1ccc(OC)cc1 | inactive
39 | COc1ccc(C)cc1N | inactive
40 | C=CC(=O)OCCC(=O)O | inactive

Source: PubChem BioAssay (Tox21)
